In PubChem BioAssay (Tox21):
Records with an inconclusive call do not appear. The source made the active and inactive calls. Unless noted, the call rests on the fitted dose curve; in most records, active means well fitted curve in the direction sought with a large enough effect in the repeat runs; inconclusive means weak or mixed curves; inactive means no such curve, though single readings can be large; an effect the other way counts as inactive or inconclusive.

Key:
[1] = qHTS assay to identify aromatase inhibitors - cell viability counter screen (AID 743084);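 further: cells stimulated with testosterone during compound exposure; nearly all actives have a fitted effect of over 55% in size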
[2] = biological target: Aryl hydrocarbon receptor (Homo sapiens) (UniProt P35869); assay: qHTS assay to identify small molecule that activate the aryl hydrocarbon receptor (AhR) signaling pathway (AID 743085);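 further: HG2L7.5c1 human HepG2 liver cells with stably integrated DRE-driven firefly reporter; series mostly up to about 70 µM; nearly all actives have a fitted effect of over 15% in size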
Procedure, shortened: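 AhR agonist activity is inferred from enhanced light output of a DRE-controlled firefly luciferase reporter in HepG2 cells, measured with ONE-Glo following 24 h treatment at 37C.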

[3] = qHTS assay to identify small molecule that activate the aryl hydrocarbon receptor (AhR) signaling pathway - cell viability counter screen (AID 743086);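 further: HepG2 liver cells carrying the AhR DRE luciferase reporter; series mostly up to about 70 µM; nearly all actives have a fitted effect of over 45% in size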
Procedure, shortened: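 HepG2-AhR-luc (HG2L7.5c1) cells, 4000/well, were preincubated 5 h at 37C, exposed to compound in qHTS format for 24 hr at 37C, then given CellTiter-Fluor for 30 min; viability was read as fluorescence in the reporter wells.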

[4] = biological target: Peroxisome proliferator-activated receptor gamma (Homo sapiens) (UniProt P37231); assay: qHTS assay to identify small molecule agonists of the peroxisome proliferator-activated receptor gamma (PPARg) signaling pathway (AID 743094; active means well fitted activation curve with a large enough effect in the signal ratio in the repeat runs, not every such curve was filed as active; the % refers to the signal ratio)
Procedure, shortened: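 Agonist activity was taken from a beta-lactamase reporter (FRET substrate, 1 h at room temperature) in HEK293H cells carrying a PPARg UAS-bla construct. Compounds in DMSO were incubated 17 h at 37C after a 5 h cell pre-incubation.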

[5] = biological target: Peroxisome proliferator-activated receptor gamma (Homo sapiens) (UniProt P37231); assay: qHTS assay to identify small molecule antagonists of the peroxisome proliferator-activated receptor gamma (PPARg) signaling pathway (AID 743191; calls by dose curve; further: series mostly up to about 63 µM; nearly all actives have a fitted effect of over 30% in size)
Procedure, shortened: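 GeneBLAzer PPARg UAS-bla HEK293H cells carrying a UAS-driven beta-lactamase reporter were plated at 3000 cells/well, preincubated 5 h at 37C, then given compound for 17 h at 37C; LiveBLAzer B/G FRET substrate was read after 1 h at room temperature.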

[6] = qHTS assay to identify small molecule antagonists of the peroxisome proliferator-activated receptor gamma (PPARg) signaling pathway - cell viability counter screen (AID 743194); further: nearly all actives have a fitted effect of over 55% in size
Procedure, shortened: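 PPARg-UAS-bla HEK293H cells were plated, rested 5 h at 37 C, then treated with compounds plus rosiglitazone (50 nM final) for 17 h at 37 C; viability was then read by CellTiter-Glo luminescence after 30 min at room temperature.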

[7] = qHTS assay for small molecule agonists of the antioxidant response element (ARE) signaling pathway (AID 743202; active means well fitted activation curve with a large enough effect in the signal ratio in the repeat runs, not every such curve was filed as active; the % refers to the signal ratio)
Procedure, shortened: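 Following a 16 h, 37 C exposure of reporter HepG2 cells (ARE-driven beta-lactamase, 2,000 cells/well) to compounds, FRET substrate was applied for 2 h at room temperature and fluorescence intensity recorded.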

[8] = qHTS assay for small molecule agonists of the antioxidant response element (ARE) signaling pathway - cell viability counter screen (AID 743203; calls by dose curve; further: nearly all actives have a fitted effect of over 55% in size)
Procedure, shortened: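 Viability counter screen: CellTiter-Glo luminescence, read after 30 min at room temperature, in ARE-bla HepG2 wells. Compound exposure lasted 16 h at 37C/5% CO2, following a 5 h pre-incubation of the cells after plating.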

[9] = qHTS assay for small molecule activators of the heat shock response signaling pathway - cell viability counter screen (AID 743209); further: nearly all actives have a fitted effect of over 50% in size
Procedure, shortened: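 Cytotoxicity counter screen run in the same wells as the heat-shock bla reporter assay: HeLa HSE-bla cells, 5 h compound exposure at 37 C, viability read by CellTiter-Glo luminescence.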

[10] = qHTS assay for small molecule activators of the heat shock response signaling pathway (AID 743210; active means well fitted activation curve with a large enough effect in the signal ratio in the repeat runs, with a control signal flat, not every such curve was filed as active; the % refers to the signal ratio; further: series mostly up to about 63 µM)
Procedure, shortened: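 Heat shock element–beta-lactamase HeLa reporter cells; qHTS with compounds for 5 h at 37 C; detection by FRET substrate fluorescence after 2.5 h at RT.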

[11] = qHTS assay to identify small molecule agonists of the peroxisome proliferator-activated receptor delta (PPARd) signaling pathway - cell viability counter screen (AID 743211); further: nearly all actives have a fitted effect of over 55% in size
Procedure, shortened: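 qHTS cell viability: PPARd-bla HEK293H; 17 h cpd, 37C; CellTiter-Glo, luminescence at 30 min RT.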

[12] = biological target: Peroxisome proliferator-activated receptor delta (Homo sapiens) (UniProt Q03181); assay: qHTS assay to identify small molecule agonists of the peroxisome proliferator-activated receptor delta (PPARd) signaling pathway (AID 743212; calls by dose curve)
Procedure, shortened: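 Beta-lactamase reporter read by fluorescence (LiveBLAzer B/G FRET, 2 h, room temperature). Test agents, in DMSO, incubated at 37 C with PPARd-bla HEK293H cells.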

[13] = qHTS assay to identify small molecule antagonists of the peroxisome proliferator-activated receptor delta (PPARd) signaling pathway - cell viability counter screen (AID 743213); further: nearly all actives have a fitted effect of over 50% in size
Procedure, shortened: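 Luminescence from CellTiter-Glo, added after the bla read and incubated 30 min at room temperature, gives viability of HEK293H PPARd-bla cells exposed to compounds for 17 h at 37 C with 300 nM L165041.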

[14] = qHTS assay to identify small molecule agonists of the farnesoid-X-receptor (FXR) signaling pathway - cell viability counter screen (AID 743218); further: nearly all actives have a fitted effect of over 45% in size
Procedure, shortened: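 Viability counter screen in the same wells: CellTiter-Glo luminescence, 30 min room-temperature incubation, measured after the beta-lactamase read. Cells were GeneBLAzer FXR-UAS-bla HEK 293T, compound-treated 16 h at 37C.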

[15] = qHTS assay to identify small molecule antagonists of the farnesoid-X-receptor (FXR) signaling pathway - cell viability counter screen (AID 743221; active means well fitted cell-killing curve with a large enough effect in the repeat runs, not every such curve was filed as active; further: nearly all actives have a fitted effect of over 50% in size)
Procedure, shortened: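 After a 5 h settling period, FXR-bla HEK 293T cells receive compound and chenodeoxycholic acid (50 uM final) and incubate 16 h at 37 C; CellTiter-Glo luminescence, read after 30 min at room temperature, reports cell viability.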

[16] = biological target: Vitamin D3 receptor (Homo sapiens) (UniProt P11473); assay: qHTS assay to identify small molecule agonists of the vitamin D receptor (VDR) signaling pathway (AID 743222; calls by dose curve)
Procedure, shortened: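 Agonist mode, beta-lactamase reporter: fluorescence from LiveBLAzer B/G FRET substrate (2 h, room temperature) read after 16 h compound treatment at 37 C of VDR-bla cells, which were pre-incubated 4 h after seeding.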

[17] = biological target: Peroxisome proliferator-activated receptor delta (Homo sapiens) (UniProt Q03181); assay: qHTS assay to identify small molecule antagonists of the peroxisome proliferator-activated receptor delta (PPARd) signaling pathway (AID 743215; active means well fitted inhibition curve with a large enough effect in the signal ratio in the repeat runs, not every such curve was filed as active; the % refers to the signal ratio;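 further: cells stimulated with agonist L165041 at 300 nM final during compound exposure; series mostly up to about 62 µM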)
Procedure, shortened: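 Agonist L165041 (300 nM final) added with compound to PPARd-bla HEK293H UAS-bla reporter cells; 17 h incubation at 37 C. Read-out: LiveBLAzer FRET substrate, 2 h at room temperature, fluorescence intensity.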

[18] = biological target: Bile acid receptor (Homo sapiens) (UniProt Q96RI1); assay: qHTS assay to identify small molecule antagonists of the farnesoid-X-receptor (FXR) signaling pathway (AID 743217; active means well fitted inhibition curve with a large enough effect in the signal ratio in the repeat runs, not every such curve was filed as active; the % refers to the signal ratio)
Procedure, shortened: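 Antagonist mode: chenodeoxycholic acid at 50 uM final stimulates a UAS-driven beta-lactamase reporter in HEK 293T FXR-bla cells during 16 h, 37C compound exposure. Read-out is FRET substrate fluorescence after 2 h at room temperature.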

[19] = biological target: Bile acid receptor (Homo sapiens) (UniProt Q96RI1); assay: qHTS assay to identify small molecule agonists of the farnesoid-X-receptor (FXR) signaling pathway (AID 743220; active means well fitted activation curve with a large enough effect in the signal ratio in the repeat runs, not every such curve was filed as active; the % refers to the signal ratio)
Procedure, shortened: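 FXR-UAS-bla HEK 293T cells carrying a UAS-driven beta-lactamase reporter were plated for 5 h at 37C/5% CO2, then exposed to DMSO-dissolved Tox21 10K compounds for 16 h at 37C. A LiveBLAzer B/G FRET substrate was loaded for 2 h at room temperature before fluorescence reading.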

[20] = biological target: Vitamin D3 receptor (Homo sapiens) (UniProt P11473); assay: qHTS assay to identify small molecule antagonists of the vitamin D receptor (VDR) signaling pathway (AID 743223; active means well fitted inhibition curve with a large enough effect in the signal ratio in the repeat runs, not every such curve was filed as active; the % refers to the signal ratio)
Procedure, shortened: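 Reporter line VDR-bla; stimulus 1alpha,25-(OH)2 vitamin D3, 3 nM final; compound co-addition, 16 h 37C/5% CO2; LiveBLAzer B/G substrate 2 h RT; fluorescence intensity.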

Measured: Potency

Chain of Vitamin D3 receptor (Homo sapiens) (P11473 whole entry, looked up): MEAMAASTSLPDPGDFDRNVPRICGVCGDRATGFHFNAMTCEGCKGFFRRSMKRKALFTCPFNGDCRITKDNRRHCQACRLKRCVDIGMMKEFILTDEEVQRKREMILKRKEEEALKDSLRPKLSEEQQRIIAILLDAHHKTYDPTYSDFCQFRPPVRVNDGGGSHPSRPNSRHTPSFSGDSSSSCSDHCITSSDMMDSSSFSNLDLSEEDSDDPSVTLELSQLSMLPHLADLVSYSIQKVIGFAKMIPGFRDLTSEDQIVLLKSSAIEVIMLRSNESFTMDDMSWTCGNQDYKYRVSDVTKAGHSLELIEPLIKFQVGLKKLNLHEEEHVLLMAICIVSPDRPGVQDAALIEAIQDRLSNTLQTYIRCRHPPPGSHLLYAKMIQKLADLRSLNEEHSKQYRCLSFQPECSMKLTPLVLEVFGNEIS
Chain of Bile acid receptor (Homo sapiens) (Q96RI1 whole entry, looked up): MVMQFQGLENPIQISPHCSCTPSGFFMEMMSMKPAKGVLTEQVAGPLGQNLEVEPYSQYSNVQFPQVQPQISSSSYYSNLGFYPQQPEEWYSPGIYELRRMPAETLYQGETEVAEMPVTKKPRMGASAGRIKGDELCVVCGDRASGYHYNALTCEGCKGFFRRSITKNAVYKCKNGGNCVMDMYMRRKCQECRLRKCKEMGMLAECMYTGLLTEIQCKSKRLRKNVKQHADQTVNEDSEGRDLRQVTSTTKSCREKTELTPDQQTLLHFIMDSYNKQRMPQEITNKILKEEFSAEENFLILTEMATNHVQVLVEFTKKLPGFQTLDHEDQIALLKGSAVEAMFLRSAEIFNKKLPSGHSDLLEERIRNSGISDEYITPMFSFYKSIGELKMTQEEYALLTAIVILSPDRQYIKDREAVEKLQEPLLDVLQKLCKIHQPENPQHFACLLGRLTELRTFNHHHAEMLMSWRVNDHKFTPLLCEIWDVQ
Chain of Peroxisome proliferator-activated receptor gamma (Homo sapiens) (P37231 whole entry, looked up): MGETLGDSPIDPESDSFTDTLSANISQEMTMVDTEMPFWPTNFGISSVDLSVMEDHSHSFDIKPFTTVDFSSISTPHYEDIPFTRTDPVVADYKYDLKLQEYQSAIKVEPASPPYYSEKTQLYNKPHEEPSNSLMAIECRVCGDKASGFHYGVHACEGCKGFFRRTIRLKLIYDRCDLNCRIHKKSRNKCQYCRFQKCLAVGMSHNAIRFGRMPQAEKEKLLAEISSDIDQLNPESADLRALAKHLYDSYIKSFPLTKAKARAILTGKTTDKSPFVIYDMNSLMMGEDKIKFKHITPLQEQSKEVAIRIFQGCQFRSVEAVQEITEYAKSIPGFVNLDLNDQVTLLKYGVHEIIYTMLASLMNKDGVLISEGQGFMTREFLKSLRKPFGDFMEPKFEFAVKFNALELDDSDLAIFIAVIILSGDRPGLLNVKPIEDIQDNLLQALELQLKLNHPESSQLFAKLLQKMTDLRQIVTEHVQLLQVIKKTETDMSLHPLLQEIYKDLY
Chain of Aryl hydrocarbon receptor (Homo sapiens) (P35869 whole entry, looked up): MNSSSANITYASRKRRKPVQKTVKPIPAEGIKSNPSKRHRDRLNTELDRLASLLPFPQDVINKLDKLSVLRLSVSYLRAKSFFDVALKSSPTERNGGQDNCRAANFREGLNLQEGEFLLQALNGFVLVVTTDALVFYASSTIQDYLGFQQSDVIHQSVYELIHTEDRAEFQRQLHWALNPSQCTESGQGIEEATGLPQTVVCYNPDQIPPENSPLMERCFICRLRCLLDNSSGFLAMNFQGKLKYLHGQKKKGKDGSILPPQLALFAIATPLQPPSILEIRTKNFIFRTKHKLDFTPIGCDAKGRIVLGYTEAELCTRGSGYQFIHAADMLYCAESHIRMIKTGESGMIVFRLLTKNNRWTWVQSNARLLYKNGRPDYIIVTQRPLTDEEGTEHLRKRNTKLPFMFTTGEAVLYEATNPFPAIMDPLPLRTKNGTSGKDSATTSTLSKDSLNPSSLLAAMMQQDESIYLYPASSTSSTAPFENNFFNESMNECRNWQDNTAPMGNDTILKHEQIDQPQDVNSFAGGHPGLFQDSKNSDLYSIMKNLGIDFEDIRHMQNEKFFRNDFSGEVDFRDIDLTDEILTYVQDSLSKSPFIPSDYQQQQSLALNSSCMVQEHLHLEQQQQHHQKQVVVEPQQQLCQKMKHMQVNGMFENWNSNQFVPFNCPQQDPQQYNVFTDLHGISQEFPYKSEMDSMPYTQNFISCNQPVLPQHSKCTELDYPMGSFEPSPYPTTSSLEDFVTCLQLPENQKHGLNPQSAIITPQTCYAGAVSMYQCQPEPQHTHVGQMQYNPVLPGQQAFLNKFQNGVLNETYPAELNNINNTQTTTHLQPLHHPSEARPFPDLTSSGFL
Chain of Peroxisome proliferator-activated receptor delta (Homo sapiens) (Q03181 whole entry, looked up): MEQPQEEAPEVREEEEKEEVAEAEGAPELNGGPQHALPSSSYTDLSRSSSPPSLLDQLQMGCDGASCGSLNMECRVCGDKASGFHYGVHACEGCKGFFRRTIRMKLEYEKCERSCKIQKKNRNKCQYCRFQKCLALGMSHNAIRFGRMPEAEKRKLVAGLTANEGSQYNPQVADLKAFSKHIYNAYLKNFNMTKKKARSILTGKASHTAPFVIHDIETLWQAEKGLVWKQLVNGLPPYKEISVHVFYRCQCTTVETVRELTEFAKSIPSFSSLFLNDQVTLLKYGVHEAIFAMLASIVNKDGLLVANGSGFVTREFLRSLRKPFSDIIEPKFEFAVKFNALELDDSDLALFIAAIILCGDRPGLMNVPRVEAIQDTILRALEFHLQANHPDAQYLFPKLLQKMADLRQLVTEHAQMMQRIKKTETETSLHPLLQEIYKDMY

CC1=CC(C)C(C=O)CC1 (configuration not stated)
not listed: [17] | [18] | [19] | [20]
inactive: all other assays above

CCCN(CCC)CCc1cccc2c1CC(=O)N2
not listed: [10] | [16] | [18] | [19] | [20]
inactive: all other assays above

COc1c(N2C[C@@H]3CCCN[C@@H]3C2)c(F)cc2c(=O)c(C(=O)O)cn(C3CC3)c12
not listed: [16] | [20]
inactive: all other assays above

CCc1ccc(O)c(OC)c1
not listed: [12] | [16] | [20]
inactive: all other assays above

CC(=O)Nc1ccc(S(N)(=O)=O)cc1
not listed: [10] | [13] | [17] | [20]
inactive: all other assays above

COC(=O)CC(C)=O
not listed: [14] | [16] | [18] | [19] | [20]
inactive: all other assays above

COCCc1ccc(OCC(O)CNC(C)C)cc1 (configuration not stated)
not listed: [10] | [13]
inactive: all other assays above

CCCCCCCCCCCCN(CCCCCCCCCCCC)CCCCCCCCCCCC
not listed: [6] | [12] | [18] | [19]
inactive: all other assays above

CCCCCCCCCCCC
not listed: [7] | [10] | [12] | [16] | [17] | [18] | [19] | [20]
inactive: all other assays above

CCCCNC(=O)NCCCC
not listed: [7] | [12] | [18] | [19]
inactive: all other assays above

O=C(O)CCCc1ccccc1
not listed: [7] | [12] | [17] | [18] | [19]
inactive: all other assays above

O=C(CCCN1CCN(c2ccccn2)CC1)c1ccc(F)cc1
not listed: [7] | [17] | [18] | [19]
inactive: all other assays above

O=c1n(CCO)c(=O)n(CCO)c(=O)n1CCO
not listed: [7]
inactive: all other assays above

CCN(CC)CCNC(=O)c1cc(S(C)(=O)=O)ccc1OC
not listed: [9] | [16] | [18] | [19] | [20]
inactive: all other assays above

O=C1CCCN1C1CCCCC1
not listed: [7] | [10] | [12] | [17]
inactive: all other assays above

N[C@H](C(=O)O)c1ccc(O)cc1
not listed: [9] | [18] | [19]
inactive: all other assays above

CC(C)(O)C#CC(C)(C)O
not listed: [5] | [14] | [16] | [18] | [19] | [20]
inactive: all other assays above

CCCCC(CC)COC(=O)c1ccccc1O (configuration not stated)
not listed: [9] | [12] | [18] | [19]
inactive: all other assays above
